Bioassay records: PubChem, National Center for Advancing Translational Sciences (NCATS)
The full list was thinned out, with hits kept by preference.
Sfp inh = Sfp phosphopantetheinyl transferase inhibition | 3.5% of 310,000 active | Biochemical Sfp PPTase activity, qHTS | AID 1490 | Q9F4F7 | Potency, µM, hits mostly inhibitors;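 also: the enzyme is Sfp with the accession as filed and its product quenches rhodamine fluorescence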
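Sfp 15 nM + cpd, 15 min RT; start w/ rhodamine-CoA 5 uM, BHQ-2-YbbR 12.5 uM (final); 50 mM Hepes pH 7.6, 10 mM MgCl2, 0.01% NP-40, 0.01% BSA; read 525/598 nm at 0 and 30 min.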
VDR inh = inhibitors of human vitamin D receptor; AID 504847; Potency, µM, actives largely listed as inhibitors; VDR-SRC2-3 peptide fluorescence polarization, 2 h; P11473; 0.93% of 400,000 active
Target sequence (P11473 whole entry, looked up): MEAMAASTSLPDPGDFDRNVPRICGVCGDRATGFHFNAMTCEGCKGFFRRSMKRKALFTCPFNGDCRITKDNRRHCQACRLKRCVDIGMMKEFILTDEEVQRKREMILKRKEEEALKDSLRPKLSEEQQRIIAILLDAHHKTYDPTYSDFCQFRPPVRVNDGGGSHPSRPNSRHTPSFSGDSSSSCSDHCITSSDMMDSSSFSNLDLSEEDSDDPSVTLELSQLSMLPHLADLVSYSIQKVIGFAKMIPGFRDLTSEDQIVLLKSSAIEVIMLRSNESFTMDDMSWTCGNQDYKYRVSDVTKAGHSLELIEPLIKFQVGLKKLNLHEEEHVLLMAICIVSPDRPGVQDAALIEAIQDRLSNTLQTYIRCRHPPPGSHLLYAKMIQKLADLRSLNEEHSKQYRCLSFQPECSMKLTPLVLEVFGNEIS
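Inhibition of the VDR/SRC2-3 peptide interaction is quantified by fluorescence polarization. Compounds (23 nl, pintool) incubate with the reagents for 2 hours at ambient room temperature.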
Glioma ERSR ind = induces the endoplasmic reticulum stress response in human glioma cells. U87-MG GRP78 promoter luciferase reporter, 16 h. Potency, µM, hits mostly activators. 0.02% of 420,000 active; also: series mostly up to about 76 µM; nearly all actives have a fitted effect of over 35% in size
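ERSR induction read as luciferase luminescence (Bright-Glo, 10 min at room temperature) in stably transfected human U87-MG glioma cells exposed to compounds for 16 h, using GRP78 as sensor.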
G9a block = inhibitors of human histone lysine methyltransferase G9a | G9a H3K9 monomethylation, AlphaScreen, 2 h | 8.8% of 350,000 active | Q96KQ7 | Potency, µM (highest dose often 102 µM), hits mostly inhibitors; also: nearly all actives have a fitted effect of over 75% in size
Target sequence (Q96KQ7 913-1193 limits assumed): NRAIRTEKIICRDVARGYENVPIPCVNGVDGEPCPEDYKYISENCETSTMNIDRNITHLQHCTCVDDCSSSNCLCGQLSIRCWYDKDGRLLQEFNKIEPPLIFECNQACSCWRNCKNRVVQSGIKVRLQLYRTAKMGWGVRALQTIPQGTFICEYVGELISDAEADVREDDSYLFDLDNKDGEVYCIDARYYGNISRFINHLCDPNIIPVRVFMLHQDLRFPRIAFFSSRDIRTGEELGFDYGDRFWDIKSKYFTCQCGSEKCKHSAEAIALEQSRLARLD
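Enzyme 20 nM + cpd, 15 min RT; add b-H3K9 pep 500 nM / SAM 20 uM; 2 h RT; anti-H3K9me1 Ab 0.5 ug/mL + SA donor / anti-rabbit acceptor beads 20 ug/mL each, 10 min; AlphaScreen read.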
12-LOX inh = inhibitors of human 12S-lipoxygenase ALOX12 | P18054 | purified 12hLO, xylenol orange hydroperoxide absorbance | Potency, µM (top dose mostly 108 µM), usual class: inhibitors | 1.1% of 580,000 active | AID 1671190
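Purified human 12hLO (150 nM final) in 25 mM Hepes, 0.01% Triton X-100, pH 7.0 was preincubated 15 min at room temperature with compound. Then 40 uM arachidonic acid was added, 30 min. Hydroperoxide was read by Fe-XO absorbance ratio 573/405 nm.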
Of the large screens only hits and unclear results are named; the others gave an inactive call; ! = not active in a repeat. Calls follow the shape of the dose curve; as a rule, active = well fitted curve in the direction sought with a large enough effect; inconclusive = small, poorly fitted or top-dose-only effect, or another doubt; inactive = no such curve, though single readings can be large; an effect the other way counts as inactive or inconclusive.

COc1ccc2c(=O)c3c(=O)n(Cc4ccco4)c(C(C)C)nc3oc2c1	Sfp inh inconclusive, G9a block inconclusive
COc1ccc2nc(SCC(=O)c3cc(C)n(C)c3C)[nH]c2c1	none (no result: Sfp inh, VDR inh, Glioma ERSR ind, G9a block)
O=C(CCc1ccc(-c2cccs2)o1)NC[C@@H]1C[C@H](F)CN1	none (no result: Sfp inh, VDR inh, Glioma ERSR ind, G9a block)
C/C(=N\NC(=O)c1ccccc1)c1ccc2c3c(cccc13)CC2	none (no result: Sfp inh, VDR inh, Glioma ERSR ind, G9a block)
COc1cc(CNC2CCCCCC2)cc(OC)c1OC	G9a block 18µM, 12-LOX inh inconclusive
N#Cc1ccc(Nc2nc(-c3ccc(O)cc3O)cs2)cc1C(F)(F)F	none (no result: Sfp inh, 12-LOX inh)
CSCc1c(C(=O)OCC(=O)c2ccc[nH]2)oc2ccccc12	G9a block 25µM (no result: Sfp inh, 12-LOX inh)
Cc1ccc([N+](=O)[O-])c2c1C(N1CCCC1)C(C)(C)O2 (configuration not stated)	G9a block 11µM, 12-LOX inh inconclusive
CN(C(=O)COC(=O)c1ccc(C#N)cc1)c1ccccc1	G9a block 50µM
COC(=O)/C=c1/s/c(=C(\C#N)C(=O)NCc2ccco2)n(-c2ccc(C)cc2)c1=O	Sfp inh 56µM, G9a block inconclusive
COc1cccc(NC(=O)Nc2ccncc2)c1	none
CC1=NN(c2ccc(Cl)cc2)C(=O)C1C(c1ccccc1O)c1c(C)[nH]n(-c2ccc(Cl)cc2)c1=O (configuration not stated)	G9a block 3.98µM (no result: 12-LOX inh)
Cc1ccc(NC(=O)C2CC3CCCC(C2)C3=O)cc1 (configuration not stated)	none (no result: Sfp inh, VDR inh, Glioma ERSR ind, G9a block)
CCOC(=O)c1ccccc1NC(=O)NCc1c(-n2cccc2)sc2c1CCN(C)C2	none (no result: Sfp inh, VDR inh, Glioma ERSR ind, G9a block)
CCNC(=O)NC(=O)CSc1nc(C2CC2)nc2ccccc12	none (no result: Sfp inh, VDR inh, Glioma ERSR ind, G9a block)
Cc1cccc(-n2c(O)c(C=Nc3ccccc3)c3ccccc3c2=O)n1	VDR inh 32µM, G9a block inconclusive, 12-LOX inh inconclusive
CN(Cc1ccccc1C(F)(F)F)C(=O)Cc1ccc(F)cc1	none (no result: Sfp inh, VDR inh, Glioma ERSR ind, G9a block)
Cc1ccc(CN2CCCN(S(=O)(=O)c3ccccc3)CCC(=O)NCC2)o1	none (no result: Sfp inh, VDR inh, Glioma ERSR ind, G9a block)
Cc1cc(C=C(C#N)C#N)c(C)n1-c1ccccc1	none
CC(NC(=O)c1ccc(-c2ccco2)cc1)c1ccccc1 (configuration not stated)	12-LOX inh 12.6µM (no result: Sfp inh, VDR inh, Glioma ERSR ind, G9a block)
COC(=O)c1ccc2c(c1)NC(=O)C(N1CCOCC1)S2 (configuration not stated)	none
COc1ccc(N2CCN(C(=O)c3ccc(Cn4c(=S)[nH]c5ccc(N6CCOCC6)cc5c4=O)cc3)CC2)cc1	Sfp inh 71µM, G9a block inconclusive
COc1ccc(CC(=O)Nc2c(C(=O)N3CCN(c4ccccc4)CC3)oc3ccccc23)cc1OC	G9a block 71µM
Cc1ccc(-n2c(SCC(=O)NCc3ccco3)nc3sc(C)c(C)c3c2=O)cc1	none
CCOC(=O)N1CCN(S(=O)(=O)c2ccc(C(=O)N(CCN(C)C)c3nc4ccc(CC)cc4s3)cc2)CC1	G9a block 50µM
COC(=O)c1cccc(Cn2c(Cl)c(/C=N/NC(=O)c3ccccc3Cl)sc2=O)c1	none (no result: G9a block)
CCCCN(Cc1cc2ccccc2[nH]c1=O)C(=O)c1cc(OC)c(OC)c(OC)c1	none (no result: Sfp inh, VDR inh, Glioma ERSR ind, G9a block)
CC(C)COc1ccc(S(=O)(=O)NNC(=O)c2cc3ccccc3o2)cc1	12-LOX inh 22µM
COC(=O)c1cccc(Cn2c(Cl)c(/C=N/NC(=O)c3ccco3)sc2=O)c1	G9a block 50.1µM
Cc1ccc(C(=O)Nn2c(O)c(C=C3N=c4ccccc4=N3)sc2=S)cc1	Sfp inh 50µM
Cc1ccc(-c2csc(/C(C#N)=C/Nc3ccc4c(c3)OCCO4)n2)cc1	none
O=C1/C(=C/c2ccco2)CCc2ccccc21	Sfp inh 56µM, G9a block 10µM, 12-LOX inh inconclusive
CCc1ccc(S(=O)(=O)N/N=C(/C)c2ccncc2)cc1	G9a block 40µM, 12-LOX inh inconclusive
Cn1c(=O)c2cc(NC(=S)NC3CCCCC3)ccc2n1C/C=C/c1ccccc1	12-LOX inh 40µM (no result: Sfp inh, VDR inh, G9a block)
COc1ccccc1CNC(=O)COC(=O)c1cc(-c2ccco2)nc2ccccc12	Sfp inh inconclusive, G9a block 13µM, 12-LOX inh inconclusive
Cc1ccc(S(=O)(=O)n2nc(C)c(S(=O)(=O)N3CCCCCC3)c2C)cc1C	none (no result: Sfp inh)
COc1ccc(OC)c(CN2CCN(C(=O)c3cccs3)CC2)c1	Sfp inh inconclusive, G9a block 8.91µM
COc1cc(/C=C2\SC(=S)N(NS(=O)(=O)c3ccccc3)C2=O)cc(OC)c1OC	Sfp inh 79µM, VDR inh inconclusive, G9a block inconclusive
O=C(Nc1ccc2[nH]c(=S)sc2c1)c1ccccc1	Sfp inh 50µM, VDR inh inconclusive, G9a block 5.6µM, 12-LOX inh inconclusive
O=C(O)Cc1cccc(OCCCN(Cc2cccc(C(F)(F)F)c2Cl)CC(c2ccccc2)c2ccccc2)c1	Sfp inh 45µM, VDR inh 40µM, G9a block 18µM, 12-LOX inh 24µM!
FC(F)(F)c1cccc(CN2CCSCC2)c1	G9a block 10µM, 12-LOX inh inconclusive
N#Cc1nc(Cc2cccc3ccccc23)oc1NCCCn1ccnc1	G9a block inconclusive
O=C(NCc1ccccc1)C(c1ccc(C(F)(F)F)cc1)n1c(=O)c(-c2ccco2)nc2ccccc21 (configuration not stated)	12-LOX inh 5.01µM (no result: Sfp inh, VDR inh, Glioma ERSR ind, G9a block)
CS(=O)(=O)N(Cc1csc(-c2cccs2)n1)C1CCN(C(=O)c2cccc(Cl)c2)CC1	none (no result: Sfp inh, VDR inh, Glioma ERSR ind, G9a block)
COc1ccc(C(=S)N2CCOCC2)cc1OS(=O)(=O)c1ccc(Br)cc1	G9a block 44.7µM
CCc1ccc(S(=O)(=O)/N=C2/C=C(Sc3ncn[nH]3)C(=O)c3ccccc32)cc1	Sfp inh 3.5µM, VDR inh 25µM, G9a block 1.4µM (no result: 12-LOX inh)
CNc1nc(-c2ccc3c(c2)CCN3C(=O)c2ccc(F)cc2)cs1	G9a block 32µM
Cc1cccc(NC(=S)NCC2CCCO2)c1 (configuration not stated)	G9a block 50µM
COC(=O)[C@@H]1Cc2ncn(Cc3ccc(Cl)cc3)c2CN1S(=O)(=O)c1cccc2c(N(C)C)cccc12	none (no result: Sfp inh, VDR inh, Glioma ERSR ind, G9a block)
COc1ccnc(CSC(N)=Nc2ccccc2OC)c1	Sfp inh 32µM, VDR inh inconclusive, G9a block 8.9µM, 12-LOX inh inconclusive
O=C(O)Cc1c[nH]c2ccc(O)cc12	VDR inh 50µM!, G9a block 24µM! (no result: Sfp inh)
CCCCCC(=O)Nc1cccc(C2=NOC3(C2)C[C@@H](C(N)=O)N(C(=O)c2cc([N+](=O)[O-])cc([N+](=O)[O-])c2C)C3)c1 (some centres not stated)	12-LOX inh inconclusive
O=C(/C=C/c1ccc(Cl)cc1)c1ccc2ccccc2c1O	none (no result: Sfp inh, VDR inh, Glioma ERSR ind, G9a block)
